The list is not random: actives were taken first. Their share in the collection is about 3.4%.
PKM2 activator: increases activity of human pyruvate kinase M2; purified PKM2, Kinase-Glo ATP luminescence, activation; response scale: 0% is enzyme alone, no compound; hit rate 0.34% among 260,000; AID 1631; Potency, µM (series often up to 57.5 µM), for inactives: top-dose activation, usual class: activators; further: on the % scale 0 is the no-effect control and ±100 the full control effect; nearly all actives have a fitted effect of over 55% in size
Target sequence (P14618 whole entry, looked up): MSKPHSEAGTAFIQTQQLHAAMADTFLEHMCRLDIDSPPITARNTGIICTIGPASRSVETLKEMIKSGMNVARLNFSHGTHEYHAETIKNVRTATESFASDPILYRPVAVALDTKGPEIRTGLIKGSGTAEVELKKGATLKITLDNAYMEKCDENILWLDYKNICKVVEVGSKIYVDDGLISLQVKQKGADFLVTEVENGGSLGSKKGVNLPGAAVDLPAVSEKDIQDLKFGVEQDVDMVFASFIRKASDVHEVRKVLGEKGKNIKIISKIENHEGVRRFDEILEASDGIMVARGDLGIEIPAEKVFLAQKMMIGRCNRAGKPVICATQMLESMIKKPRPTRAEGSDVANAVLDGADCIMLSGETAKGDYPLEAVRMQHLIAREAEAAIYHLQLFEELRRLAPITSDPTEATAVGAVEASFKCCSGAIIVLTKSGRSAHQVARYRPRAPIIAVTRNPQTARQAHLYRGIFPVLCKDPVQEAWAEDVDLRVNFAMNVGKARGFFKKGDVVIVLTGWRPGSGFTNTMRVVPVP
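ATP formation by purified human PK-M2, quantified via coupled luciferase luminescence after 1 h at room temperature with 0.1 mM ADP and 0.5 mM PEP final.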
Mito fusion yeast: mitochondrial division inhibition or fusion activation. S. cerevisiae fusion-defective mutant growth rescue, CellTiterGlo 48 h. Potency, µM (doses to about 46.1 µM), for the others: top-dose growth rescue (activation), actives largely listed as activators. hit rate 0.23% among 320,000. AID 485298; further: % of control where 0% means no effect; nearly all actives have a fitted effect of over 45% in size
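Luminescent cell viability in 1536-well qHTS format served as the measure of rescued growth in ts fusion-mutant S. cerevisiae cultured on non-fermentable YPEG for 48 hours at 37C.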
GCN5L2 inh: inhibitors of human GCN5L2 histone acetyltransferase | Q92830 | GCN5L2 HAT assay, ThioGlo1 CoA-SH fluorescence | Potency, µM (top dose mostly 58.9 µM), for inactives: at the top dose activity change, negative = inhibition, hits mostly inhibitors | hit rate 0.21% among 390,000; further: on the % scale 0 is the no-effect control and ±100 the full control effect
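qHTS, 1536-well. 20nM enzyme, pH 7.5 HEPES/EDTA/Tween-20 buffer; 15 min compound preinc., RT. Start: 75uM H3(1-25), 70uM AcCoA, 50uM ThioGlo1. Read Ex340/Em540 at t=0 (autofluorescence flag) and t=20 min.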
PLK1 PBD inh: PLK1 (human) polo-box domain binding inhibition; Potency, µM, for inactives: max response, negative = inhibition, actives largely listed as inhibitors; AID 720504; hit rate 2.8% among 360,000; Plk1 PBD binding of FITC phosphopeptide, fluorescence polarization; further: series mostly up to about 57 µM; on the % scale 0 is the no-effect control and ±100 the full control effect; nearly all actives have a fitted effect of over 65% in size
GLS inh: inhibitors of human glutaminase (GLS) | hit rate 0.21% among 410,000 | Potency, µM (doses to about 45.5 µM), for inactives: at the highest dose activity change, negative = inhibition, most hits filed as inhibitors | O94925 | GLS enzymatic activity, qHTS titration; further: on the % scale 0 is the no-effect control and ±100 the full control effect
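hKGA in 45 mM KH2PO4 pH 8.2, 0.02% Tween-20 with pin-transferred compounds; 1 mM L-glutamine (stock) plus glutamate oxidase/HRP/Amplex Red coupling added. Fluorescence read initially and after 30 min at RT.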
VDR inh: blocks the human vitamin D receptor. P11473. VDR-SRC2-3 peptide fluorescence polarization, 2 h. Potency, µM, for inactives: max response, negative = inhibition, most hits filed as inhibitors. hit rate 0.93% among 400,000. AID 504847; further: on the % scale 0 is the no-effect control and ±100 the full control effect
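Signal is fluorescence polarization, reporting how far test compounds block the interaction of VDR with the SRC2-3 coregulator peptide after a 2 h room-temperature incubation.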
An asterisk follows results filed as active; [ ] = another dose, or the depositor's remark. The call rests on the fitted dose curve; in most records, active means well fitted curve in the direction sought with a large enough effect; inconclusive means small, poorly fitted or top-dose-only effect, or another doubt; inactive means no such curve, though single readings can be large; an effect the other way counts as inactive or inconclusive. Potency means the concentration at half of the fitted maximal effect.

Results for Oc1ccccc1CNc1cnc2ccccc2c1 ?
PKM2 activator: 9%; Mito fusion yeast: -8%; GCN5L2 inh: 1%; PLK1 PBD inh: -10%; GLS inh: -1%; VDR inh: -1%

What do the screens show for `O=S(=O)(c1ccccc1)C(/C=N\O)/C=C/c1ccccc1` (stereo unspecified)?
PKM2 activator: 11%; Mito fusion yeast: 0%; GCN5L2 inh: -10%; PLK1 PBD inh: 3µM*; GLS inh: -28%; VDR inh: -18%

How did O=C(O)CN1C(=O)/C(=C\c2cc(Br)ccc2OCc2ccc(Cl)cc2)SC1=S do in these assays?
Mito fusion yeast: 27%; GCN5L2 inh: -26%; PLK1 PBD inh: 8.4µM*; GLS inh: 28%; VDR inh: 40µM*

What do the screens show for `CCN(CC)C(=O)CSc1nc(N)c(C#N)c(-c2cccs2)c1C#N`?
PKM2 activator: 11%; Mito fusion yeast: -3%; GCN5L2 inh: 2%; PLK1 PBD inh: -2%; GLS inh: -2%; VDR inh: -2%

What do the screens show for `CCOc1ccc(OCC)c(NC(=O)C2CCN(S(=O)(=O)c3cn(C)cn3)CC2)c1`?
GCN5L2 inh: 2%; GLS inh: 6%; VDR inh: 19%

What do the screens show for `O=C(CSc1nnc2c(n1)[nH]c1ccccc12)Nc1ccc2c(c1)OCO2`?
PKM2 activator: 0%; Mito fusion yeast: 0%; GCN5L2 inh: -4%; PLK1 PBD inh: 27µM*; GLS inh: 0%; VDR inh: -8%

What do the screens show for `CCOC(=O)c1sc2nc(C)nc(N3CCN(S(=O)(=O)c4ccccc4)CC3)c2c1C`?
GCN5L2 inh: -15%; PLK1 PBD inh: 24µM*; GLS inh: 11%; VDR inh: -8%

Results for CCCCCCCC(=O)N/N=C/c1ccc([N+](=O)[O-])o1 ?
PKM2 activator: -2%; Mito fusion yeast: 20µM*; GCN5L2 inh: -6%; PLK1 PBD inh: -3%; GLS inh: -12%; VDR inh: 0%

How did CC(=O)N(C[C@@H](O)CO)c1c(I)c(C(=O)NC[C@@H](O)CO)c(I)c(C(=O)NC[C@@H](O)CO)c1I do in these assays?
GCN5L2 inh: 10µM*; VDR inh: 2%

How did Cc1cc(Br)ccc1N=C1NC(=O)CS1 do in these assays?
PKM2 activator: -7%; Mito fusion yeast: 3%; GCN5L2 inh: -10%; PLK1 PBD inh: 27µM*; GLS inh: -8%; VDR inh: -5%

How did COc1cccc(-c2nc(S(=O)(=O)c3ccc(C)cc3)c(N3CCCCCC3)o2)c1 do in these assays?
GCN5L2 inh: -3%; GLS inh: -1%; VDR inh: -22%

What do the screens show for `Cc1ccc(S(=O)(=O)n2ccc3c2CCCC3=O)cc1`?
Mito fusion yeast: -5%; GCN5L2 inh: -4%; PLK1 PBD inh: 27µM*; GLS inh: 13%; VDR inh: inconclusive

What do the screens show for `O=C(O)c1cccnc1SCc1cn2cc(Br)ccc2n1`?
PKM2 activator: -10%; Mito fusion yeast: -4%; GCN5L2 inh: -6%; PLK1 PBD inh: 12µM*; GLS inh: -1%; VDR inh: inconclusive

What do the screens show for `O=C(NCCN1CCOCC1)c1cc(S(=O)(=O)Nc2ccccc2F)c(Cl)cc1Cl`?
PKM2 activator: -2%; Mito fusion yeast: 1%; GCN5L2 inh: 7%; PLK1 PBD inh: 34µM*; GLS inh: 0%; VDR inh: -9%

How did O=C(Nc1ccc2c(c1)CCCN2C(=O)c1cccs1)c1cccc(F)c1 do in these assays?
PKM2 activator: 0%[0.46 µM]; Mito fusion yeast: inconclusive; GCN5L2 inh: -5%; PLK1 PBD inh: inconclusive; GLS inh: 1%; VDR inh: -16%

Results for Nc1nc(C(=O)N2CCOCC2)nn1S(=O)(=O)c1ccc(Cl)cc1 ?
PKM2 activator: -7%; Mito fusion yeast: -1%; GCN5L2 inh: 3%; PLK1 PBD inh: 27µM*; GLS inh: 77%; VDR inh: inconclusive

What do the screens show for `O=C(CCl)N1c2ccccc2OCC1c1ccccc1` (stereo unspecified)?
PKM2 activator: -1%; Mito fusion yeast: -1%; GCN5L2 inh: 26%; PLK1 PBD inh: inconclusive; GLS inh: 0%; VDR inh: -27%

How did CN1CCN(S(=O)(=O)c2ccc(NC(=S)NC(=O)c3ccc(Cl)cc3)cc2)CC1 do in these assays?
PKM2 activator: -19%; Mito fusion yeast: -6%; GCN5L2 inh: -8%; PLK1 PBD inh: 19µM*; GLS inh: 10%; VDR inh: -16%

What do the screens show for `NC1=C(Br)C(=O)c2ccccc2C1=O`?
PKM2 activator: -2%; Mito fusion yeast: -9%; GCN5L2 inh: -1%; PLK1 PBD inh: -8%; GLS inh: 24%; VDR inh: -3%

How did COc1ccc2c(c1OC)C(=O)N1N=C(c3ccc(F)cc3)CC21 (stereo unspecified) do in these assays?
PKM2 activator: -4%; Mito fusion yeast: -1%; GCN5L2 inh: -10%; PLK1 PBD inh: 12µM*; GLS inh: 0%; VDR inh: inconclusive

How did Cc1[nH]n(-c2ccccc2)c(=O)c1C(C[N+](=O)[O-])c1ccc(Cl)cc1 (stereo unspecified) do in these assays?
PKM2 activator: 23%; Mito fusion yeast: 0%; GCN5L2 inh: -5%; PLK1 PBD inh: 12µM*; GLS inh: inconclusive; VDR inh: inconclusive

Results for CC(C)N1C(=O)S/C(=C/c2ccc(Sc3nc4ccccc4[nH]3)o2)C1=O ?
PKM2 activator: 1%; Mito fusion yeast: inconclusive; GCN5L2 inh: -4%; PLK1 PBD inh: -2%; GLS inh: 3%; VDR inh: 0%

Results for Cc1cc2c(SCC(=O)Nc3ccccc3O)ncnc2s1 ?
PLK1 PBD inh: 30µM*; GLS inh: 4%; VDR inh: -18%

What do the screens show for `COc1cccc([C@@H]2Oc3ccc(Br)cc3C(=O)[C@H]2OC(=O)Nc2ccc(OC(F)F)cc2)c1`?
VDR inh: 0%

Results for N=C1/C(=C/c2ccc(-c3cccc(C(=O)O)c3)o2)C(=O)N=C2SC(CC(=O)N3CCOCC3)=NN12 ?
Mito fusion yeast: 5%; GCN5L2 inh: -25%; PLK1 PBD inh: 30µM*; GLS inh: inconclusive; VDR inh: 19%

Bioassay records from PubChem.
